According to the supplement of paper PMC10849652:
About 7,900 targets were measured; listed, in parts, are those with a hit and a random draw of the rest. About 0.6% of all pairs of compound and target were hits.

Key:
Assay in all cases: log2 fold change, soluble protein after heating vs DMSO (PISA); higher = thermal stabilisation; K562 cells, 10 uM, 30 min; active = over 0.2 and 3.5 SD of the protein, either way, in both replicates (recomputed)
saracatinib = compound: CN1CCN(CCOc2cc(OC3CCOCC3)c3c(Nc4c(Cl)ccc5c4OCO5)ncnc3c2)CC1 [saracatinib]
How it was run: (§1)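 Aliquots of K562 cells (2×10^6 cells/mL) treated with 10 μM compound for 30 min were heated for 3 min over 48°C-58°C. After pooling and extraction in PBS with 0.5% NP-40 at 4°C, soluble protein from a 21,000xg, 90 min spin was quantified by TMTpro 16plex LC-MS/MS with channel sums equalised. Thermal stability is expressed against control samples, from duplicates, as a log2 fold change.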

sotrastaurin = compound: CN1CCN(c2nc(C3=C(c4c[nH]c5ccccc45)C(=O)NC3=O)c3ccccc3n2)CC1 [sotrastaurin]
How it was run: as §1

alvocidib = compound: CN1CC[C@H](c2c(O)cc(O)c3c(=O)cc(-c4ccccc4Cl)oc23)[C@H](O)C1 [alvocidib]
How it was run: as §1

Tubastatin A = compound: CN1CCc2c(c3ccccc3n2Cc2ccc(C(=O)NO)cc2)C1 [Tubastatin A]
How it was run: as §1

[1] = compound: CNC(=O)C1=CC=CC=C1NC2=NC(=NC=C2Cl)NC3=C(C=C(C=C3)N4CCOCC4)OC
How it was run: as §1

defactinib = compound: CNC(=O)c1ccc(Nc2ncc(C(F)(F)F)c(NCc3nccnc3N(C)S(C)(=O)=O)n2)cc1 [defactinib]
How it was run: as §1

rucaparib = compound: CNCc1ccc(-c2[nH]c3cc(F)cc4c3c2CCNC4=O)cc1 [rucaparib]
How it was run: as §1

[2] = compound: CNc1nc(-c2ccc3c(N)n[nH]c3c2)cc(N2C[C@@H](C(=O)NC3CCCCC3)CC[C@H]2C)n1
How it was run: as §1

encorafenib = compound: COC(=O)N[C@@H](C)CNc1nccc(-c2cn(C(C)C)nc2-c2cc(Cl)cc(NS(C)(=O)=O)c2F)n1 [encorafenib]
How it was run: as §1

[3] = compound: COC(=O)[C@H](CCSC)NC(=O)C1=C(C=C(C=C1)NC[C@H](CS)N)C2=CC=CC=C2
How it was run: as §1

[4] = compound: COC1=CC=C(C=C1)CN2C=CC3=C2C=C(C=C3)C(=O)NO
How it was run: as §1

filanesib = compound: CON(C)C(=O)N1N=C(c2cc(F)ccc2F)S[C@@]1(CCCN)c1ccccc1 [filanesib]
How it was run: as §1

zotarolimus = compound: CO[C@H]1C[C@@H]2CC[C@@H](C)[C@@](O)(O2)C(=O)C(=O)N2CCCC[C@H]2C(=O)O[C@H]([C@H](C)C[C@@H]2CC[C@H](n3cnnn3)[C@H](OC)C2)CC(=O)[C@H](C)/C=C(\C)[C@@H](O)[C@@H](OC)C(=O)[C@H](C)C[C@H](C)/C=C/C=C/C=C/1C [zotarolimus]
How it was run: as §1

idasanutlin = compound: COc1cc(C(=O)O)ccc1NC(=O)[C@@H]1N[C@@H](CC(C)(C)C)[C@](C#N)(c2ccc(Cl)cc2F)[C@H]1c1cccc(Cl)c1F [idasanutlin]
How it was run: as §1

alisertib = compound: COc1cc(Nc2ncc3c(n2)-c2ccc(Cl)cc2C(c2c(F)cccc2OC)=NC3)ccc1C(=O)O [alisertib]
How it was run: as §1

[5] = compound: COc1cc2nc(-c3cc(F)ccc3O)nc(N[C@@H]3CNC[C@H]3C(C)(C)O)c2cc1OC
How it was run: as §1

gefitinib = compound: COc1cc2ncnc(Nc3ccc(F)c(Cl)c3)c2cc1OCCCN1CCOCC1 [gefitinib]
How it was run: as §1

[6] = compound: COc1cccc2cc(-c3nc([C@H]4CC[C@H](C(=O)O)CC4)n4ncnc(N)c34)[nH]c12
How it was run: as §1

lapatinib = compound: CS(=O)(=O)CCNCc1ccc(-c2ccc3ncnc(Nc4ccc(OCc5cccc(F)c5)c(Cl)c4)c3c2)o1 [lapatinib]
How it was run: as §1

pictilisib = compound: CS(=O)(=O)N1CCN(Cc2cc3nc(-c4cccc5[nH]ncc45)nc(N4CCOCC4)c3s2)CC1 [pictilisib]
How it was run: as §1

Measured: log2 fold change

PTPN12 (UniProt Q05209)
Sequence of UniProt Q05209 (Q05209 whole entry, looked up): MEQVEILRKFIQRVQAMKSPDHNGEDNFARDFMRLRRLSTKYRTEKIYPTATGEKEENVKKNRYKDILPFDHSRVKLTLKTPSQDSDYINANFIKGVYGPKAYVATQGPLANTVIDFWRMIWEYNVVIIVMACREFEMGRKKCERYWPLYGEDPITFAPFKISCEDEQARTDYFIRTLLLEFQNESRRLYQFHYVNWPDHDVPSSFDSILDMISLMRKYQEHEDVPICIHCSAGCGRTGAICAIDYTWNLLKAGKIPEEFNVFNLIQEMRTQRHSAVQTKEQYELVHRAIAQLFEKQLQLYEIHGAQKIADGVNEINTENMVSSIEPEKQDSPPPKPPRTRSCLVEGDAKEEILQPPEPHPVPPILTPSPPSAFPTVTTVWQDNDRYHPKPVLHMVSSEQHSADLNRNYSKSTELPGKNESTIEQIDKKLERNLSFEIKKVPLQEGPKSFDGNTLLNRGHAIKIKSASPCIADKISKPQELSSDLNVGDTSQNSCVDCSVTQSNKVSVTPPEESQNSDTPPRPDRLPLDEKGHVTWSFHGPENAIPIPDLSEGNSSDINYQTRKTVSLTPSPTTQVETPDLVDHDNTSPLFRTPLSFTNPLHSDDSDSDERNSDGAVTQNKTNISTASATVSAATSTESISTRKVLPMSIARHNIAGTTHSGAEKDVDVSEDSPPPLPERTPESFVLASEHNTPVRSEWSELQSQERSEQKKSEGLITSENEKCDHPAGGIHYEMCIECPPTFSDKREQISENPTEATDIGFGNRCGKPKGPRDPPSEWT
inactive: saracatinib 0.085 | sotrastaurin -0.148 | alvocidib 0.007 | Tubastatin A 0.064 | [1] 0.063 | defactinib 0.006 | rucaparib 0.047 | [2] -0.04 | encorafenib 0.076 | [3] -0.088 | [4] -0.024 | filanesib 0.04 | zotarolimus 0.041 | idasanutlin -0.021 | alisertib -0.06 | [5] 0.053 | gefitinib 0.025 | [6] -0.132 | lapatinib 0.039 | pictilisib 0.012

PISD (UniProt Q9UG56)
active: [2] 0.252
inactive: saracatinib -0.095 | sotrastaurin 0.061 | alvocidib 0 | Tubastatin A 0.019 | [1] 0.026 | defactinib -0.054 | rucaparib 0.06 | encorafenib 0.063 | [3] 0.028 | [4] -0.018 | filanesib -0.012 | zotarolimus 0.015 | idasanutlin -0.074 | alisertib -0.024 | [5] 0.148 | gefitinib 0.008 | [6] 0.012 | lapatinib -0.009 | pictilisib 0.036

PIR (UniProt O00625)
inactive: saracatinib 0.025 | sotrastaurin -0.01 | alvocidib -0.068 | [1] -0.002 | defactinib -0.09 | rucaparib 0.045 | [2] 0 | encorafenib -0.045 | [3] 0.012 | filanesib 0.015 | zotarolimus 0.011 | idasanutlin 0.033 | alisertib -0.038 | [5] 0.085 | gefitinib 0.061 | [6] 0.011 | lapatinib 0.018 | pictilisib 0.077
active: Tubastatin A -0.284 | [4] -0.338

PLBD2 (UniProt Q8NHP8)
inactive: saracatinib 0.033 | sotrastaurin 0.031 | alvocidib 0.006 | Tubastatin A 0.01 | [1] 0.029 | defactinib -0.025 | rucaparib -0.115 | [2] -0.008 | encorafenib 0.005 | [3] 0.038 | [4] -0.069 | filanesib -0.015 | zotarolimus -0.029 | idasanutlin -0.012 | alisertib -0.048 | [5] -0.007 | gefitinib 0.018 | [6] 0.041 | lapatinib -0.008 | pictilisib 0.027

PCTP (UniProt Q9UKL6)
Sequence of UniProt Q9UKL6 (Q9UKL6 whole entry, looked up): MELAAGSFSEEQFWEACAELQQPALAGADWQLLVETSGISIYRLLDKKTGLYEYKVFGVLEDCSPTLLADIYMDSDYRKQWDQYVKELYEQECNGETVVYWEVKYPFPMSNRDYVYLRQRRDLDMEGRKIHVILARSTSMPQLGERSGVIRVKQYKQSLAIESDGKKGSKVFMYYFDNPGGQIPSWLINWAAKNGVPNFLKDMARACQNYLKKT
inactive: saracatinib 0.083 | sotrastaurin -0.016 | alvocidib 0.014 | Tubastatin A -0.002 | [1] 0 | defactinib -0.037 | rucaparib -0.056 | [2] 0.039 | encorafenib -0.032 | [3] 0.094 | [4] -0.007 | filanesib -0.175 | zotarolimus -0.066 | idasanutlin 0.029 | alisertib -0.081 | gefitinib -0.024 | [6] -0.031 | lapatinib 0.052
active: [5] -0.239 | pictilisib 0.392

POTEI (UniProt P0CG38)
Sequence of UniProt P0CG38 (P0CG38 whole entry, looked up): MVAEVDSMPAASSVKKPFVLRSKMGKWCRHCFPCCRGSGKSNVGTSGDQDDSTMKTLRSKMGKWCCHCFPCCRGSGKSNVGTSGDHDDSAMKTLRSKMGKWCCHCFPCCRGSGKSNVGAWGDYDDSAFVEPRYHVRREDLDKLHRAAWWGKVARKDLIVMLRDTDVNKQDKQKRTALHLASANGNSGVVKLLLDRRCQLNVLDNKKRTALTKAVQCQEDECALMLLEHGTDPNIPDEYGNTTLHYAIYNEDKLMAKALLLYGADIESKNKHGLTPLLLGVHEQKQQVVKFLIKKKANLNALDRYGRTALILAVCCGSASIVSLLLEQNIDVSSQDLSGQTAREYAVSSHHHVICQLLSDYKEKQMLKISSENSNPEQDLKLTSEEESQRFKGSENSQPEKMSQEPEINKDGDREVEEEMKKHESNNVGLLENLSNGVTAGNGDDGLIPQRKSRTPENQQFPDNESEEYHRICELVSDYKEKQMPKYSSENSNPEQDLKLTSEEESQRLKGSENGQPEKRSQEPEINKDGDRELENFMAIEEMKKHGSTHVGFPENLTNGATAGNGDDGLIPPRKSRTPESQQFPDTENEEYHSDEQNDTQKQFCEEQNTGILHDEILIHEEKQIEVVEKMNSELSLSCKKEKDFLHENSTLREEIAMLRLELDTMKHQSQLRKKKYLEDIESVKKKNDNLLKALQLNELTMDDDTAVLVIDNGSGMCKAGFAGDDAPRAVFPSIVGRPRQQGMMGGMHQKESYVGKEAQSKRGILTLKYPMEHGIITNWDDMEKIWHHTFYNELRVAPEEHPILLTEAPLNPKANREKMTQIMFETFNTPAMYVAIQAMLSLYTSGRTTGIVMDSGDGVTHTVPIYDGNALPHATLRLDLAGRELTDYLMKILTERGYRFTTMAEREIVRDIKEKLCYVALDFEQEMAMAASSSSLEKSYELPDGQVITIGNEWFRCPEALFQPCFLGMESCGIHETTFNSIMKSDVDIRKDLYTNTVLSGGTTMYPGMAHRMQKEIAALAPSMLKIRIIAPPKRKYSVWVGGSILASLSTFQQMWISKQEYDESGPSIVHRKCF
inactive: saracatinib 0.108 | sotrastaurin 0.066 | alvocidib -0.038 | Tubastatin A -0.012 | [1] -0.02 | defactinib -0.026 | rucaparib -0.049 | [2] -0.014 | encorafenib -0.007 | [3] -0.016 | [4] 0.033 | filanesib 0.04 | zotarolimus 0.025 | idasanutlin -0.007 | alisertib 0.037 | [5] -0.003 | gefitinib 0.015 | [6] 0.067 | lapatinib -0.006 | pictilisib 0.012

PIP4P2 (UniProt Q8N4L2)
inactive: saracatinib 0.056 | sotrastaurin -0.003 | alvocidib -0.048 | Tubastatin A 0.072 | [1] -0.007 | defactinib 0.004 | rucaparib -0.003 | [2] -0.106 | encorafenib -0.04 | [3] 0.093 | [4] 0.053 | zotarolimus 0.027 | idasanutlin 0.14 | alisertib 0.022 | [5] 0.007 | gefitinib 0.009 | [6] -0.016 | lapatinib 0.03 | pictilisib 0.061
active: filanesib -0.383

PEX16 isoform 2 (UniProt Q9Y5Y5)
Sequence of UniProt Q9Y5Y5 (Q9Y5Y5 whole entry, looked up): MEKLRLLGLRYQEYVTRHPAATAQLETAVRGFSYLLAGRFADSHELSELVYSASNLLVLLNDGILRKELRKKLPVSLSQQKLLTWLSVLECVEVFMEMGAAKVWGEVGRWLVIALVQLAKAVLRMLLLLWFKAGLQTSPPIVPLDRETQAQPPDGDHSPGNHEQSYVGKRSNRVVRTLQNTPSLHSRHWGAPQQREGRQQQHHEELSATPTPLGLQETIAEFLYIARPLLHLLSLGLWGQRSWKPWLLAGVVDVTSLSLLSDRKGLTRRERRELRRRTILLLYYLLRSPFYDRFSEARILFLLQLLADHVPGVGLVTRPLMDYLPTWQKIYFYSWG
inactive: saracatinib 0.038 | sotrastaurin -0.02 | alvocidib -0.141 | Tubastatin A 0.021 | [1] -0.053 | defactinib -0.106 | rucaparib 0.042 | [2] -0.04 | encorafenib 0.001 | [3] 0.05 | [4] 0.146 | filanesib -0.152 | zotarolimus 0.016 | idasanutlin -0.076 | alisertib -0.011 | [5] -0.227 | gefitinib -0.021 | [6] 0.193 | lapatinib 0.05 | pictilisib -0.089

PPIL2 (UniProt Q13356)
Sequence of UniProt Q13356 (Q13356 whole entry, looked up): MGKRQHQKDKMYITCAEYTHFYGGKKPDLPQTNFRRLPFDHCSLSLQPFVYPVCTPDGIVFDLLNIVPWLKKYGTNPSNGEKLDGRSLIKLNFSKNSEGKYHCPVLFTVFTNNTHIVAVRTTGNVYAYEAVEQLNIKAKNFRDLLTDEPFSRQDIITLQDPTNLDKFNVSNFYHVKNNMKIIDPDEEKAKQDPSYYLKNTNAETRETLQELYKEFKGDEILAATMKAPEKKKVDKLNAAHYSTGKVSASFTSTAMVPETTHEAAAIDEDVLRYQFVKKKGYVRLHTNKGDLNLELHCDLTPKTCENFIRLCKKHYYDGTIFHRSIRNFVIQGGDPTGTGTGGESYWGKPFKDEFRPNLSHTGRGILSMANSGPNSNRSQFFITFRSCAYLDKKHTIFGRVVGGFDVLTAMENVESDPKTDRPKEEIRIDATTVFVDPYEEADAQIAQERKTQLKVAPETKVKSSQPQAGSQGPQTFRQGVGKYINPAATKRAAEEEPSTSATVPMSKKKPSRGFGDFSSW
inactive: saracatinib -0.02 | sotrastaurin -0.096 | alvocidib -0.093 | Tubastatin A 0.069 | [1] -0.023 | defactinib -0.194 | rucaparib 0.073 | [2] 0.067 | encorafenib 0.047 | [3] -0.065 | [4] 0.035 | filanesib 0.012 | zotarolimus 0.05 | idasanutlin -0.032 | alisertib 0.01 | [5] 0.131 | gefitinib 0.076 | [6] -0.023 | lapatinib -0.02 | pictilisib 0.028

PTTG1 (UniProt O95997)
Sequence of UniProt O95997 (O95997 whole entry, looked up): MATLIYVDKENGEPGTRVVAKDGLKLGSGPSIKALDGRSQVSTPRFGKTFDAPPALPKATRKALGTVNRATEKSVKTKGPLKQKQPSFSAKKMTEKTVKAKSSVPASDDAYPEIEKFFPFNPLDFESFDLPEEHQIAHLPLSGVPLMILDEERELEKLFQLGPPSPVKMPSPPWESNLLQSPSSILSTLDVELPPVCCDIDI
inactive: saracatinib -0.061 | sotrastaurin -0.004 | alvocidib 0.004 | Tubastatin A 0.141 | [1] -0.145 | defactinib -0.029 | rucaparib -0.145 | [2] -0.088 | encorafenib -0.001 | [3] 0.031 | [4] 0.011 | filanesib 0.052 | zotarolimus -0.077 | idasanutlin -0.011 | alisertib -0.022 | [5] -0.156 | gefitinib -0.048 | [6] -0.058 | lapatinib -0.013 | pictilisib -0.07

PFDN1 (UniProt O60925)
inactive: saracatinib -0.074 | sotrastaurin -0.014 | alvocidib -0.035 | Tubastatin A 0.022 | [1] -0.001 | defactinib -0.066 | rucaparib -0.095 | [2] 0.093 | encorafenib 0.008 | [3] -0.078 | [4] -0.048 | filanesib -0.007 | zotarolimus 0.091 | idasanutlin -0.024 | alisertib -0.042 | [5] -0.125 | gefitinib -0.002 | [6] 0.026 | lapatinib -0.047 | pictilisib 0.014

PNPLA8 (UniProt Q9NP80)
Sequence of UniProt Q9NP80 (Q9NP80 whole entry, looked up): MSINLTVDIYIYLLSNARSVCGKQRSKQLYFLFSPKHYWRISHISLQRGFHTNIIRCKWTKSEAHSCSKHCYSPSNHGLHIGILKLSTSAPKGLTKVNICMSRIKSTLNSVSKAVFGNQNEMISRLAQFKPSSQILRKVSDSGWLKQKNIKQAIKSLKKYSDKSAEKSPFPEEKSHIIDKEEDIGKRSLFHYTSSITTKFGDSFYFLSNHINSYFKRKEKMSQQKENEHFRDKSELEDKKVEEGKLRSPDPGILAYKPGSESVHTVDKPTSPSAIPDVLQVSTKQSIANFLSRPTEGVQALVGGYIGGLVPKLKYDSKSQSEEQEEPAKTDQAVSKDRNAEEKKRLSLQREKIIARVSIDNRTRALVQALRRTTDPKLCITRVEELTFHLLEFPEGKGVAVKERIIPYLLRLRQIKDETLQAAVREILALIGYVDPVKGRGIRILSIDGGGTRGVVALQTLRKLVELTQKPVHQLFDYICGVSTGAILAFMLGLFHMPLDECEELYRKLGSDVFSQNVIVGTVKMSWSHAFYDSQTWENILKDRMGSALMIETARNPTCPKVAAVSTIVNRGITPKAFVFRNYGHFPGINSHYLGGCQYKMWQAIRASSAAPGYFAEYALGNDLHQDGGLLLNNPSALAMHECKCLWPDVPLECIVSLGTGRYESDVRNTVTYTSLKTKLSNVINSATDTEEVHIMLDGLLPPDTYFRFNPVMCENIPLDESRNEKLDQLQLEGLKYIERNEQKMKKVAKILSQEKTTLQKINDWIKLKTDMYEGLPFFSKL
inactive: saracatinib 0.022 | sotrastaurin 0.052 | alvocidib 0.037 | Tubastatin A -0.009 | [1] -0.021 | defactinib -0.051 | rucaparib 0.038 | [2] -0.016 | encorafenib 0.026 | [3] -0.01 | [4] -0.061 | filanesib 0.006 | zotarolimus -0.077 | idasanutlin -0.072 | alisertib -0.053 | [5] -0.125 | gefitinib 0.032 | [6] 0.047 | lapatinib -0.022 | pictilisib 0.118

PLCG1 isoform 2 (UniProt P19174)
inactive: saracatinib -0.131 | sotrastaurin -0.005 | alvocidib -0.007 | Tubastatin A 0.1 | [1] -0.048 | defactinib -0.128 | rucaparib 0.088 | [2] 0.054 | encorafenib 0.012 | [3] -0.007 | [4] 0.104 | filanesib -0.139 | zotarolimus 0.038 | idasanutlin 0.017 | alisertib 0.05 | [5] 0.012 | gefitinib -0.047 | [6] 0.029 | lapatinib -0.003 | pictilisib 0.046

PCYT1A (UniProt P49585)
inactive: saracatinib -0.014 | sotrastaurin -0.105 | alvocidib -0.254 | Tubastatin A 0.013 | [1] 0.032 | defactinib -0.186 | rucaparib -0.127 | [2] -0.097 | encorafenib -0.001 | [3] -0.02 | [4] 0.006 | filanesib -0.005 | zotarolimus 0.035 | idasanutlin -0.015 | alisertib 0.025 | [5] -0.05 | gefitinib -0.012 | [6] -0.037 | lapatinib 0.018 | pictilisib 0.03

PRKAA1 isoform 2 (UniProt Q13131)
Sequence of UniProt Q13131 (Q13131 whole entry, looked up): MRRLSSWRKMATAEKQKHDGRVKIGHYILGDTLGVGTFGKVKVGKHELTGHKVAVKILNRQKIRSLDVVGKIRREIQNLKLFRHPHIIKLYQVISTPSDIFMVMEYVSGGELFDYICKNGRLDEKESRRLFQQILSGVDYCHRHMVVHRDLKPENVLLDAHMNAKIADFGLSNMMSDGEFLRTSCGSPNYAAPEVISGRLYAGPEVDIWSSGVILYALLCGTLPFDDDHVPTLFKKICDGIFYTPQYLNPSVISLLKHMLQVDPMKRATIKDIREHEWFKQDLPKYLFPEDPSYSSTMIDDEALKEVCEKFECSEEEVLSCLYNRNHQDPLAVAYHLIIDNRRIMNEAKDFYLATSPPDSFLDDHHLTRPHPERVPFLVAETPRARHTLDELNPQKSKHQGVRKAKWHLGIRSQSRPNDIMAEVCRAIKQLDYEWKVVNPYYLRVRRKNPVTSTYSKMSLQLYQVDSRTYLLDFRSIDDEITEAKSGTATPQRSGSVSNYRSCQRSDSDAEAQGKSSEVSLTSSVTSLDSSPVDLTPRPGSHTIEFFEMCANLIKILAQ
inactive: saracatinib 0.027 | sotrastaurin 0.033 | alvocidib -0.032 | Tubastatin A -0.015 | [1] -0.19 | defactinib -0.048 | rucaparib -0.006 | [2] -0.047 | encorafenib 0.02 | [3] -0.004 | [4] 0.029 | filanesib -0.043 | zotarolimus -0.007 | idasanutlin 0.013 | alisertib -0.047 | [5] -0.014 | gefitinib 0.004 | [6] 0.016 | lapatinib -0.008 | pictilisib -0.03

PRPF31 (UniProt Q8WWY3)
Sequence of UniProt Q8WWY3 (Q8WWY3 whole entry, looked up): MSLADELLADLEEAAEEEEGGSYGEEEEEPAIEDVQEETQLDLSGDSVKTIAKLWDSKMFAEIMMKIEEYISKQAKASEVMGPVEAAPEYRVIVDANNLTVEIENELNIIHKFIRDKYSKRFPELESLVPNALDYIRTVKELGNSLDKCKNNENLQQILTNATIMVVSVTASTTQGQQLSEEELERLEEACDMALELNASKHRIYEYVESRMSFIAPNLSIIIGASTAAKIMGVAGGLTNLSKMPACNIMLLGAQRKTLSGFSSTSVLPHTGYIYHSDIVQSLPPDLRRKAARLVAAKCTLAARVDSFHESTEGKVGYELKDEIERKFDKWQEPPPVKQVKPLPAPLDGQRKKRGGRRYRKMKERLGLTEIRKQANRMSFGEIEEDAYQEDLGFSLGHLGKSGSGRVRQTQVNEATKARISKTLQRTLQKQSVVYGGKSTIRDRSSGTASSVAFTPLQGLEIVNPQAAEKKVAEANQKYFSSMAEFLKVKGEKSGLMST
active: defactinib -0.456
inactive: saracatinib -0.093 | sotrastaurin -0.15 | alvocidib -0.193 | Tubastatin A 0.144 | [1] -0.033 | rucaparib -0.068 | [2] 0.033 | encorafenib 0.011 | [3] -0.037 | [4] 0.07 | filanesib 0.006 | zotarolimus -0.028 | idasanutlin -0.053 | alisertib 0.081 | [5] -0.393 | gefitinib 0.003 | [6] 0.024 | lapatinib 0.061 | pictilisib 0.139
